eIF4E-4G inh = inhibitors of eIF4E and eIF4G interaction in translation initiation. P63073+Q04637. TR-FRET eIF4E-eIF4GI(517-606) binding, 2 h. inhibition, % at 21.7 µM. 220,000 compounds, 0.37% hits;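 active = inhibition above about 30%, limit read from the data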;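 note: 0% = full FRET control wells and 100% = background wells lacking eIF4GI fragment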
EP2 mod = modulates human prostaglandin E2 receptor EP2 signaling; 260,000 compounds, 0.83% hits; EP2-expressing cells, cAMP HTRF FRET, PGE2 co-stimulation; induction, % at 25 µM;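 active = compounds whose cAMP rise, as percent of the full-agonist control response, exceeds 60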;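 note: rat C6 glioma line stably carrying human EP2 under a CMV promoter; the protocol text gives 20 µM as final concentration; 100% = response of wells given 1 µM PGE2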
Target sequence (P43116 whole entry, looked up): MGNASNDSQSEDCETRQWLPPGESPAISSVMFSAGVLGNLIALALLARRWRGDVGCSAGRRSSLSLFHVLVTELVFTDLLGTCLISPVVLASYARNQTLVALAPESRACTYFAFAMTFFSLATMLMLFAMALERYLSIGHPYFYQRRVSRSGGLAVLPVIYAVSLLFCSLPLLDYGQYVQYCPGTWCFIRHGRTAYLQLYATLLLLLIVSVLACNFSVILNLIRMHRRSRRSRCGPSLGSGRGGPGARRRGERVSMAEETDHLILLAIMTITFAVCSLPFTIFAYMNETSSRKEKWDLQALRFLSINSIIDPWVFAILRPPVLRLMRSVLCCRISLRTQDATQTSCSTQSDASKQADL
EP2 antag = inhibitors of human EP2 prostaglandin E2 receptor | P43116 | C6 glioma cells expressing human EP2, cAMP TR-FRET; cells stimulated with saturating PGE2 | inhibition, % at 25 µM | 260,000 compounds, 0.52% hits | AID 1422;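 active = percent inhibition above 40 after rounding to a whole number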;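 note: rat C6 glioma host cells with rolipram phosphodiesterase inhibitor present; the protocol text gives 20 µM as final concentration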
PERK inhibitor = inhibitors of human PERK kinase; Q9NZJ5; CHO PERK-DD fusion, SEAP luminescence translation reporter; inhibition, % at 5.6 µM; 220,000 compounds, 0.17% hits; AID 1416;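 active = inhibition above the mean inhibition of all tested compounds plus 3 SD, set separately per screening campaign, cut at about 2.9% in these data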;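 note: PERK kinase domain activated by AP20187 dimerizer at 100 nM; 0% = DMSO with dimerizer and 100% = rapamycin at 8.4 µM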
Starred values were filed as active, the others as inactive; . = no result given; [ ] = remark or other dose. Sampled rows, rich in hits. Any-hit rate of the full collection: about 1.8%.

SMILES	eIF4E-4G inh	EP2 mod	EP2 antag	PERK inhibitor
CCC(NC(=O)Nc1cc(C)on1)(C(F)(F)F)C(F)(F)F	-3	11	6	3.2*
Clc1nssc1=Nc1ccccc1	51*	-93	7	1
COc1cc2cc(CN(Cc3ccc(Cl)cc3)C(=O)NC3CCCCC3)c(=O)[nH]c2cc1OC	.	-17	15	.
Cc1cccc(-c2cc3nc4c(c(N5CCOCC5)n3n2)CCCC4)c1	19	61*	7	-1
Cc1ccc(CN2CCN(Cc3ccc(C)o3)[C@@H](C)C2)o1	.	12	43*	.
c1cncc(CSc2nnnn2-c2ccc3c(c2)OCO3)c1	.	-51	8	.
CCC(C)(C)n1nnnc1C(C(C)C)N(Cc1ccccc1)Cc1cc2cc(C)ccc2[nH]c1=O (centres undefined)	.	80*	14	.
CCn1c2cc(C)sc2c2cnn(CC(=O)N3CCc4ccccc43)c(=O)c21	.	-80	.	.
Cc1nnc2nc(-c3ccc(NC(=O)C4CCCO4)cc3)cn2c1C (centres undefined)	.	-26	.	.
O=C(COC(=O)c1cccnc1)Nc1ccc(Cl)cc1	.	-16	11	.
CCC(CC)C(=O)Oc1c(Sc2ccccc2[N+](=O)[O-])c(C)nn1C(C)(C)C	-1	18	6	1
Cc1ccccc1NC(=O)/C(=C/c1ccco1)c1ccccc1	-4	38	9	0
O=C1C(Cc2ccc(O)cc2)NC(=S)N1c1ccccc1 (centres undefined)	5	-16	5	3.0*
Nc1nc(Nc2ccccc2F)nc(NCc2ccccc2)c1[N+](=O)[O-]	-1	76*	6	-2
CCOc1ccc(OCC)c(NC(=O)CN2CCN(c3ccccc3OC)CC2)c1	.	9	21	.
CC1(C)CC(=O)C(C(c2cccc(O)c2O)C2C(=O)CC(C)(C)CC2=O)C(=O)C1	.	24	41*	.
N#C/C(C(=O)NCCc1ccccc1)=C1/N=C(NC(=O)c2cccs2)c2ccccc21	17	63*	13	1
CCN1/C(=C/c2ccc3cc(C)ccc3[n+]2CC)Sc2ccc(C)cc21	.	-62	14	.
CC(C)c1ccc(Cn2c(C(C)O)nc3ccccc32)cc1 (centres undefined)	.	-3	2	.
N#CSc1cnc(N)s1	.	-120	111*	.
Cc1cc2c(s1)c1cnn(CC(=O)NC3CCCC3)c(=O)c1n2C	.	5	.	.
CCOC(=O)c1c(NC(=O)COC)sc2c1CCC2	.	83*	4	.
C=CCn1c(-c2ccc(OC)cc2)[n+](CC=C)c2ccccc21	.	-61	12	.
O=C(Nc1cccc([N+](=O)[O-])c1)c1ccc2nc(N3C(=O)CCC3=O)sc2c1	5	-38	85*	2
CC(=O)NC(CSc1cc(C)nc2ccc(Br)cc12)C(=O)O (centres undefined)	5	64*	12	2
SMILES	eIF4E-4G inh	EP2 mod	EP2 antag	PERK inhibitor
CCn1nnc(NC(=O)c2ccc(-c3ccccc3[N+](=O)[O-])o2)n1	4	-16	6	0
O=C(CSc1ncccc1-c1nc2ccccc2[nH]1)Nc1cccc(F)c1	.	-59	13	.
O=C(/C=C/c1ccc(Cl)c(Cl)c1)c1ccc2c(c1)OCCO2	.	-64	6	.
OC1(c2ccc(F)cc2)CCN(Cc2ccc(N3CCCC3)c(F)c2)CC1	.	-37	5	.
N=C1/C(=C\c2ccc(-c3cccc(C(=O)O)c3)o2)C(=O)N=C2SC=C(c3ccccc3)N12	65*	-50	59*	0
O=C(Nc1ccc(NC(=O)c2ccco2)cn1)c1cccc(Cl)c1	.	-65	16	.
CCOC(=O)/C(=N\Nc1ccc(Cl)cc1)c1csc(Nc2ccccc2)n1	-6	29	44*	0
NC(=O)c1cccc(-c2cc(Nc3ccc(OC(F)(F)F)cc3)ncn2)c1	1	-23	59*	.
CCn1ncc(Br)c1C(=O)Nc1ccccc1OC	3	63*	7	1
Cn1nc(OCC(=O)O)cc1C(F)(F)F	-3	-1	7	3.0*
O=C(O)CCCCCC[C@H]1C(=O)NC(=O)N1CC[C@@H](O)C1CCCCC1	.	100*	14	.
O=C(C1CC1)N1CCC[C@H]1Cn1nnc2ccccc2c1=O	.	-12	.	.
CSc1ccccc1C(=O)Nc1ccccc1C	2	-10	12	1
Cc1cc(C)c(-n2cccn2)c(CN(Cc2ccc3c(c2)OCO3)CC(C)O)c1 (centres undefined)	.	8	7	.
CC(=O)N1c2ccc(NC(=O)c3nc(-c4ccc(F)cc4)oc3C)cc2CC1C (centres undefined)	.	-52	10	.
CCN(CC)CC[n+]1ccc2c(C)c3[nH]c4ccccc4c3c(C)c2c1	.	-41	58*	.
CC(=O)C1=C(C)NC(SCc2ccc(C#N)cc2)=C(C#N)C1c1ccco1 (centres undefined)	44*[fluorescence artefact?]	34	9	1
COc1ccc(N2C(=O)C(Cl)=C(Oc3cccc(OC)c3)C2=O)cc1	2	-52	100*	1
C=CCn1c(=S)[nH]c2scc(-c3cccs3)c2c1=O	-5	-20	63*	1
COc1ccc(OC)c2c1cc(C(=O)N1CCN(C3CCCCC3)C(=O)C1)n2C	.	-45	9	.
Cc1nc(C/C(=N\Nc2ccccc2)c2ccc(O)cc2O)cs1	2	64*	3	1
Cc1ncc(-c2ccncc2)c(C2CCN(C(=O)c3ccccn3)CC2)n1	.	9	.	.
Cc1nc2ccc([N+](=O)[O-])cc2nc1C	5	-10	15	0
CCOc1ncccc1C(=O)Nc1nc(C(C)(C)C)cs1	4	64*	0	1
S=c1[nH]c(-c2ccccc2)cn1/N=C/c1cccnc1	96*	-28	6	-1
SMILES	eIF4E-4G inh	EP2 mod	EP2 antag	PERK inhibitor
CC(C)c1ccc(-c2nc(C(N)=O)c3[nH]c(=O)n(CC4CCCO4)c3n2)cc1 (centres undefined)	.	-17	5	.
COc1ccccc1C1(O)CCCN(C(=O)CCn2nc(C)c(C)c2C)C1 (centres undefined)	.	-15	3	.
N#C/C(=C\c1ccc(OC(=O)c2ccc(Br)s2)cc1)c1nc2ccccc2[nH]1	34*	4	3	1
Cc1ccc2nc(NCc3ccco3)c(C=NCc3ccco3)c(=O)n2c1	-5	63*	8	0
COCCSc1nnc(-c2cccc(C#N)c2)n1C	5	13	3	3.3*
Brc1ccc(-c2nn3c(-c4ccco4)nnc3s2)o1	-22	33	43*	0
CN1C(CC(=O)Nc2ccc(Cl)cc2Cl)c2ccccc2CC1(C)C (centres undefined)	-2	61*	8	-1
CCOC(=O)Cc1csc(NC(=O)CSc2nnc3c(C)cc4c(C)cc(C)cc4n23)n1	.	8	6	.
COc1cc(CCc2ccc3c(c2)OCO3)oc(=O)c1	-12	63*	17	.
COC(=O)c1ccc(CSc2n[nH]c(=S)s2)o1	33*	23	5	0
COCCn1nnnc1CN(Cc1cccs1)Cc1cc2ccc(C)cc2[nH]c1=O	.	-80	6	.
